# Test results published in PubChem BioAssay AID585 (National Center for Advancing Translational Sciences (NCATS), 2007).
# Out of some 71,000 compounds screened, about 1,300 (1.8%) were called active. Shown is part of a subset that was picked to be rich in actives. Unmarked numbers belong to inactive results. Calls follow the shape of the full dose curve.
# Biological target: Beta-lactamase (Escherichia coli (strain K12)) (UniProt P00811)
# Test: Promiscuous and Specific Inhibitors of AmpC Beta-Lactamase (assay without detergent); as to activity change, negative = inhibition: % of control where 0% means no effect
# Conditions: AmpC nitrocefin hydrolysis, absorbance 480 nm, no detergent; series mostly up to 28.7 µM; activity change, negative = inhibition: at the top concentration
# Method: NIH Molecular Libraries Screening Centers Network [MLSCN]
# NIH Chemical Genomics Center [NCGC]
# PI Name: Shoichet, Brian K.
# This aggregation profiling approach exploits the sensitivity of aggregate formation to detergent. Inhibition of b-lactamase is measured in the presence and absence of 0.01% Triton X-100. See Pubchem assay "Promiscuous and Specific Inhibitors of AmpC Beta-Lactamase (assay with detergent)" for related screen. Compounds that inhibit only in the absence of detergent are considered likely promiscuous aggregators.
# A screen of 1,030 compounds was performed in Brian Shoichet's lab in 96-well format. AmpC activity was measured by following the absorbance at 480 nm. Nitrocefin is a chromogenic substrate: while nitrocefin is yellow (lmax 390 nm), the product of its hydrolysis is red (lmax 486 nm, 17,000 M-1). AmpC beta lactamase was provided by Brian Shoichet and Brian Feng, UCSF.
# NCGC Assay Protocol Summary:
# 20 mM phosphate buffer, pH 7.0
# Triton X-100: No Detergent screen: 0.0001%, Detergent screen: 0.01%.
# Buffer in columns 3 and 4 as negative control (no enzyme).
# 5.3 nM AmpC in columns 1, 2, 5-48. Titration of UCSF compound 9 control (from 10 mM, then 1:2) pin-transferred to column 2. Column 1 is neutral (100% activity).
# Six uL of reagents were dispensed to 1536-well Greiner black clear bottom plates. Compounds and controls (23 nL) were transferred via Kalypsys PinTool. The plates were incubated for 15 min at room temperature, and then 2 uL of 800 uM solution of nitrocefin was added to start the reaction. The plates were immediately transferred to and read every 20 seconds for 4 min on ViewLux (Perkin-Elmer) High-throughput CCD imager using 480 nm absorbance protocol. During dispense, reagent bottles were kept submerged into 4 deg C water bath.
# Keywords: NIH Roadmap, MLSCN, MLI, MLSMR, qHTS, NCGC, AmpC Beta-Lactamase, Aggregation.
# Potency is read from the fitted curve at half-maximal effect.
# Chain of Beta-lactamase (Escherichia coli (strain K12)) (P00811 whole entry, looked up): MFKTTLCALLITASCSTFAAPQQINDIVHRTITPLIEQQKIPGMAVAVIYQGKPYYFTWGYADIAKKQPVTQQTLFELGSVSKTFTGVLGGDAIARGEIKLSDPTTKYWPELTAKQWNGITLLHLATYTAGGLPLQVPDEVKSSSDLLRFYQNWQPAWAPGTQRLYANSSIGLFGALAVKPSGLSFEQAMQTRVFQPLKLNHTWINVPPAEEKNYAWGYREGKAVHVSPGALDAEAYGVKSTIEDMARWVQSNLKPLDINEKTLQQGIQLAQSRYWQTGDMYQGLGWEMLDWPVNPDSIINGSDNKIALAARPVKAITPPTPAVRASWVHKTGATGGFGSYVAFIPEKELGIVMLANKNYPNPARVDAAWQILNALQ
Compound,"activity change, negative = inhibition",Potency
COCc1cc(C)nc(SCC(=O)Nc2cccc(C)c2)c1C#N,-7.6%,
Cc1nc(C)c(C(=O)Nc2ccc(C)c(F)c2)o1,-4%,
Cc1cc(NS(=O)(=O)c2ccccc2)no1,,3.98 µM [single pt active] (active)
COc1ccccc1NC(=O)C1=C(C)Nc2nnnn2C1c1cccc(Br)c1 (stereo unspecified),12.1%,
O=C(NCc1cccnc1)c1ccc(CS(=O)(=O)c2ccc(Br)cc2)o1,,3.16 µM (active)
c1ccc(CCN2CCN=C2Cc2ccccc2)cc1,13.3% [at 5.75 µM],
CCCc1cc(=O)[nH]c(SCc2ccc(C#N)cc2)n1,-16.6%,
N#CC1=C(N)Oc2cc(O)ccc2C1C1CCCCC1 (stereo unspecified),-9.2%,
Cn1c(C(=O)NCCN2CCc3ccccc3C2)cc2c(=O)[nH]c3ccccc3c21,91.4%,
N#CC1=C(N)Oc2n[nH]c(CSc3ccccc3)c2C12C(=O)Nc1ccccc12 (stereo unspecified),-8.6%,
O=C(Oc1cccnc1)c1cc2ccccc2oc1=O,,12.6 µM (active)
Cc1nc2nc(SCC(=O)NCc3ccco3)nn2c(C)c1Cc1ccccc1,31.6%,
COc1ccc(CCNC(=O)C2CCCN(Cc3nc(-c4cccc(Cl)c4)oc3C)C2)cc1OC (stereo unspecified),162%,
COC(=O)C1=C(C)Nc2ncnn2C1c1ccco1 (stereo unspecified),-4.6%,
CCc1nnc(NC(=O)CSc2nnc(COc3ccc(C#N)cc3)n2-c2ccccc2)s1,49%,
CCOC(=O)CSC1=C(C#N)C(c2ccco2)C(C(=O)OCc2ccccc2)=C(C)N1 (stereo unspecified),-9.8%,
O=C1N=C(N2CCOCC2)CS1,-5.9%,
Cn1c(=O)[nH]c(=O)c2c1nc(CN(Cc1ccccc1)Cc1ccccc1)n2CCN1CCOCC1,127%,
CCn1cc(C(=O)NCC2CCCO2)c(=O)c2cc(S(=O)(=O)N3CCCCC3)ccc21 (stereo unspecified),94.7%,
O=C(c1csnn1)N1CCC[C@@]2(CCN(c3cccc(-c4ccccc4)c3)C2)C1,73.1%,
Cc1ccccc1S(=O)(=O)Cc1ccc(C(=O)NCCN2CCCCC2C)o1 (stereo unspecified),0.5%,
CCN1CCCC1CNC(=O)c1cc2c(=O)n(C)c3ccccc3c2n1C (stereo unspecified),,3.98 µM [single pt active] (active)
CCCC1C(c2ccccc2)C(C#N)(C#N)C2(C#N)CC1(N)NC2=O (stereo unspecified),32%,
CC1=C2C(=O)OC(c3ccoc3)C2(C)CCC1 (stereo unspecified),-1.9%,
O=c1cc(-c2ccc(O)c(O)c2)oc2cccc(O)c12,-12.2%,
c1ccc2c(c1)OCC(CNc1ncnc3nc[nH]c13)O2 (stereo unspecified),8.2%,

Compound,"activity change, negative = inhibition",Potency
CC1(C)CC(CCC(=O)Nc2ccccc2Cl)C(=O)O1 (stereo unspecified),-5.9%,
Cc1ccc(-c2nc(CS(=O)CC(=O)N3CCN(c4ncccn4)CC3)c(C)o2)cc1 (stereo unspecified),95.4%,
Cn1c(=O)oc2cc(S(=O)(=O)N3CCC(C(=O)Nc4ccc(OC(F)(F)F)cc4)CC3)ccc21,22.4%,
COc1cccc(N2C(=O)C3CCCN3C2c2ccc(F)cc2)c1 (stereo unspecified),26.5%,
CCOc1ccccc1C1CC(c2ccc(Cl)cc2)Nc2nc(N)nn21 (stereo unspecified),95%,
CC(C)[C@H](CO)Nc1nc(Nc2cc(N)cc(Cl)c2)c2ncn(C(C)C)c2n1,76.9%,
Cc1cccc(CC(=O)Nc2c3c(nn2-c2cccc(Cl)c2)CS(=O)C3)c1 (stereo unspecified),44.1%,
CCOc1ccc(-n2c(SC(C)C(=O)OC)nc3c(c2=O)SCC3)cc1 (stereo unspecified),47.2%,
Cc1nc2ccc(S(=O)(=O)NC(C(=O)N3CCCCCC3)C(C)C)cc2s1 (stereo unspecified),,3.98 µM [single pt active] (active)
O=C(c1ccco1)N1CCN(C(=O)C2c3ccccc3Oc3ccccc32)CC1,70.7%,
O=C(NCc1ccco1)C1CCCN(S(=O)(=O)c2cccc3nonc23)C1 (stereo unspecified),0.9%,
CCCS(=O)(=O)N1CCCC(C(=O)NCc2ccco2)C1 (stereo unspecified),-0.5%,
C=C1c2cc(CC)ccc2NC(=O)N1c1ccc(C)cc1,,3.98 µM [single pt active] (active)
CCOC(=O)CNC(=O)CSc1nnc(COc2ccc(Cl)cc2)n1CC,52.9%,
CCOC(=O)N1CCC(Nc2c(NCCCN3CCN(c4ccc(OC)cc4)CC3)c(=O)c2=O)CC1,45.6%,
CC1=C(C(=O)OCc2ccccc2)C(c2ccco2)n2ncnc2N1 (stereo unspecified),,3.98 µM [single pt active] (active)
O=C(Cn1c(=S)nc2ccccn21)N1CCc2ccccc2C1,3.2%,
COc1ncnc2c1N=C1CC(C)(C)CC(N)=C1S2,-11.2%,
O=C(COc1ccc2oc3c(c2c1)CCCC3)Nc1ccccn1,-0.5%,
CN(C)c1nc(N)nc(CSc2nnnn2-c2cccc3ccccc23)n1,67.3%,
C=C(C)Cn1c(SCC(=O)NCc2ccco2)nc2sc3c(c2c1=O)CCC3,82.1%,
Cn1cccc1C(=O)NC(=O)COC(=O)Cc1coc2ccc3ccccc3c12,,12.6 µM (active)
CCOC(=O)c1c(NC(=O)CCC(=O)NCc2ccco2)sc2c1CCCC2,102%,
CCOc1ccccc1NC(=O)C1CCC(CNc2c(N3CCOCC3)c(=O)c2=O)CC1 (stereo unspecified),,3.98 µM [single pt active] (active)
O=C(C1CCN(S(=O)(=O)c2cnc[nH]2)CC1)N1CCN(Cc2ccc3c(c2)OCO3)CC1,19.4%,
